The record followed here is ChEMBL document CHEMBL3988442, “University of Dundee, Small-Polar-MMV Screening Library” (2021).

For assay [1], the target named is T1, Aspartate--tRNA(Asp/Asn) ligase (Mycobacterium tuberculosis (strain ATCC 25618 / H37Rv)) (UniProt P9WFW3). Note: in the data most compounds retested in dose-response had high values.
T1 sequence (whole entry): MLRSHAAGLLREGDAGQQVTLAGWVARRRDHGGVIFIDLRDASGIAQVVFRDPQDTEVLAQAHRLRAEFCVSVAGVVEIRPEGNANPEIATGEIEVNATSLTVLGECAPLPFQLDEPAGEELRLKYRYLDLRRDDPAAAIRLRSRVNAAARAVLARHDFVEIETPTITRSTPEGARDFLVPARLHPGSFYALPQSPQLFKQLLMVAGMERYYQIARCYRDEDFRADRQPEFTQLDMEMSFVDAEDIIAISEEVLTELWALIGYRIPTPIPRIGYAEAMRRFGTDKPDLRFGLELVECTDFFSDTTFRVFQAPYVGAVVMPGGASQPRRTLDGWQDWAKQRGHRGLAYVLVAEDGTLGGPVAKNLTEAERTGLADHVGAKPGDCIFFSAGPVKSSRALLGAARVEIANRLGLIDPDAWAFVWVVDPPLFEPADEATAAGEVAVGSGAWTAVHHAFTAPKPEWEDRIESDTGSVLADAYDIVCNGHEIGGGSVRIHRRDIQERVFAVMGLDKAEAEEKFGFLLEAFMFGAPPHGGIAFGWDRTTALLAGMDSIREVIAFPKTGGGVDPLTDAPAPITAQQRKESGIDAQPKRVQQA
The experiment in a line: Assay for Asp RNA synthetase-1 from Mycobacterium tuberculosis. In kind it is functional. More on the design: scale not given: direction of the effect not stated beside the values. The conditions noted are these: 30 µM.

The target in assay [2] is Shiga toxin 2 (Escherichia coli O157:H7) (UniProt P09385+P09386). Nature of the assay: E. coli 0.157:H7 Shiga Toxin SOP - stx2 screening assay. It counts as functional. Further details: scale not given: direction of the effect not stated beside the values. To be noted: 30 µM.

Regarding `CCCN(CC)C(=O)c1cc2c(c3ccccc3n2C)n1C(=O)N(C)C`, the Percent Effect turned out to be 6.03% in assay [1] and 2.44% in assay [2].

As for `O=C(Nc1cccnc1)[C@H]1C[C@@H]2CCN(c3nncs3)C[C@H]2O1`, the Percent Effect was -3.84% in assay [1] and -14% in assay [2].

`CCC(=O)N1CCc2[nH]cnc2C12CCN(C(=O)CCS(C)(=O)=O)CC2`: the Percent Effect in assay [1] was -0.836%; in assay [2] it was 9.19%.

Regarding `O=C(NCCCOCC1CC1)Nc1cccnc1N1CCOCC1`, the Percent Effect was -1.34% in assay [1] and 4.93% in assay [2].

For the compound `Cc1ccc(S(=O)(=O)N2CSCC2C(=O)N(C)C2CC2)cc1Cl` (stereo not given), the Percent Effect in assay [1] was 3.03%; in assay [2], 19.2%.

In the case of `COc1ccc(CNCc2ccnc(N3CCOCC3)c2)c(OC)c1`, the Percent Effect in assay [1] was 1.38%; in assay [2], 17.1%.

As to `O=C(COc1ccccc1)N1CCC[C@]2(C[C@H](OCC3CC3)CO2)C1`, the Percent Effect was 1.3% in assay [1] and -10.4% in assay [2].

As for `CCc1nnsc1C(=O)N1CCOC(c2nc(C)n[nH]2)C1` (stereo not given), the Percent Effect was -2.08% in assay [1] and -18.3% in assay [2].

Take `O=C(COC(=O)Cc1cccs1)NCc1cccc(NC(=O)C2CC2)c1`: the Percent Effect in assay [1] is -1.66%; in assay [2], 28%.

On to `COC(=O)c1ccoc1COC(=O)CCc1ccc(OC)c(OC)c1`, for which the Percent Effect was -3.44% in assay [1] and 0.432% in assay [2].

For the compound `COc1ccc(NC(=O)CCc2c(C)nc3cc(O)nn3c2C)cn1`, the Percent Effect in assay [1] is -0.607%; in assay [2], -81.2%.

Regarding `Cc1nc(C)n(CC2CCCCN2CC(=O)Nc2ccncc2)n1` (stereo not given), the Percent Effect in assay [1] was -1.82%; in assay [2] it was -16.8%.

On to `CCn1cc(CN2CCCN(C(=O)c3sccc3C#N)CC2)cn1`, for which the Percent Effect is 0.257% in assay [1] and -4.04% in assay [2].

Regarding `Cc1occc1C(=O)N1CCO[C@H]2[C@@H](Oc3ccccn3)CC[C@@H]21`, the Percent Effect was -0.28% in assay [1] and -16.2% in assay [2].

For `CN(C)CC(=O)N1C[C@H]2CCC[C@@]2(COc2ccccn2)C1`, the values for the Percent Effect in assay [1] and in assay [2] were 1.75% and 13.5%, respectively.

Take `Cc1nc(N2CCCC2)nc2c1CCN(C(=O)C1CCCC1)CC2`: the Percent Effect is 0.726% in assay [1] and -9.64% in assay [2].

Take `CCc1nc(CN(C(C)=O)C2CCN(CCc3cnn(C)c3)C2)no1` (stereo not given): the figures for the Percent Effect in assay [1] and in assay [2] were -5.05% and -15.6%, respectively.

Consider `Cc1cccc(-c2ccc(C(=O)NCC(C)(C)C(N)=O)c(=O)[nH]2)c1`, for which the Percent Effect is 7.72% in assay [1] and -21.6% in assay [2].

Turning to `Cc1ncoc1C(=O)N1C[C@H]2CCC[C@@]2(COCC2CCOCC2)C1`, the Percent Effect in assay [1] was -1.27%; in assay [2], 3.67%.

On to `CC(O)CN1CCN(C(=O)c2cccc(CC#N)c2)CC1` (stereo not given), for which the Percent Effect in assay [1] was 2.73%; in assay [2], -54.8%.

Take `COCC1CC2(CCN(C(=O)c3cc(C)oc3C)CC2)CN1C(C)C` (stereo not given): the Percent Effect in assay [1] was -2.27%; in assay [2] it was -25.7%.

With `Cc1nc(COC[C@]23COC[C@H]2CN(Cc2ccoc2)C3)cs1`, the Percent Effect in assay [1] is -0.55%; in assay [2] it was 4.86%.

As for `O=C(Nc1ccccn1)N(CCO)Cc1ccsc1`, the values for the Percent Effect in assay [1] and in assay [2] were -3.79% and 31.7%, respectively.

For the compound `CCCN1CCC(N(Cc2ncc(C)o2)C(C)=O)C1` (stereo not given), the Percent Effect in assay [1] is 2.38%; in assay [2] it was 2.8%.

As for `CCn1nc(C(C)C)cc1C(=O)NCCCOC`, the Percent Effect in assay [1] was -1.73%; in assay [2], 3.47%.

Consider `Cc1nc(CN(C)C2CCN(CC(=O)NC3CCOCC3)C2)no1` (stereo not given), for which the Percent Effect was -1.22% in assay [1] and 17.1% in assay [2].

`Cn1cc(CN2CCCN(C(=O)c3cc[nH]n3)CC2)cn1`: the figures for the Percent Effect in assay [1] and in assay [2] were -4.23% and -19.9%, respectively.

Take `CC(C)c1noc(CCCC(=O)N2CCN(Cc3ccncc3)CC2)n1`: the Percent Effect in assay [1] is 3.6%; in assay [2], -20.6%.

Turning to `COc1cccc(COCC(=O)N2CCCC(c3nncn3C)C2)c1` (stereo not given), the figures for the Percent Effect in assay [1] and in assay [2] were -1.97% and 8.24%, respectively.

For `O=C1CC(c2cccnc2)C2(CCN(S(=O)(=O)C3CC3)CC2)N1` (stereo not given), the Percent Effect in assay [1] was -1.76%; in assay [2], 4.96%.

In the case of `Cc1ccc(CN2CCn3cc(CN(C)Cc4ccco4)nc3C2)o1`, the Percent Effect is 1.01% in assay [1] and -24.1% in assay [2].

`O=C(Cc1cccnc1)N1CCC2(CC1)CCN(C1CCOCC1)C2`: the Percent Effect was 1.28% in assay [1] and -40.8% in assay [2].

As to `CCc1nc(CN2CCCC(NCc3nnc(C4CC4)o3)C2)no1` (stereo not given), the Percent Effect in assay [1] is -2.05%; in assay [2], 17.9%.

For the compound `Cc1ccc(C)c(-c2csc(N)c2C#N)c1`, the Percent Effect in assay [1] is 2.35%; in assay [2], 4.18%.

Consider `NC(=O)CN1CCCN(C(=O)c2ccn(-c3ccccc3)n2)CC1`, for which the Percent Effect is -2.4% in assay [1] and 6% in assay [2].

For the compound `O=C(COCC1CC1)N1CCCC(n2cncn2)C1` (stereo not given), the Percent Effect is -4.03% in assay [1] and 18.2% in assay [2].

As to `CN(C)c1ccc(C(=O)NCC2(c3ccccc3)CCOCC2)cc1`, the Percent Effect in assay [1] is 1.31%; in assay [2] it was -24.7%.

As for `COc1ncccc1C(=O)N1CCCC(c2cc(C)[nH]n2)C1` (stereo not given), the Percent Effect in assay [1] is -4.25%; in assay [2] it was 5.54%.

Take `CC(C)CN(Cc1nc2c(cnn2C)c(=O)[nH]1)C(C)C`: the Percent Effect was -2.77% in assay [1] and 0.929% in assay [2].

For the compound `CN1CCCC[C@@H]2[C@H]1[C@@H](c1ccccc1)CCN2C(=O)c1ccccc1`, the Percent Effect is -4.21% in assay [1] and -4.17% in assay [2].

Regarding `C[S+]([O-])c1nncn1CC(=O)c1ccc2c(c1)CCO2` (stereo not given), the Percent Effect is 3.29% in assay [1] and -38.1% in assay [2].

For `Cc1ccc(NC(=O)CNc2cccc3c2CCCC3)c(Br)c1`, the Percent Effect is -0.719% in assay [1] and 7.99% in assay [2].

Regarding `COc1c(CNCc2ccnc(N3CCCC3)c2)c(C)nn1C`, the Percent Effect in assay [1] was 2.34%; in assay [2], -55.3%.

`Cn1ccnc1CNC(=O)N1CCCC(Cc2nccn2C)C1` (stereo not given): the Percent Effect was 0.605% in assay [1] and -13.5% in assay [2].

As to `CS(=O)(=O)NCc1cc2n(n1)CCCN(Cc1cccc(C#N)c1)C2`, the Percent Effect in assay [1] was 0.342%; in assay [2], 18.6%.

As to `Cc1noc(C2CCCN(C(=O)c3ccc(Br)o3)C2)n1` (stereo not given), the Percent Effect in assay [1] is -2.54%; in assay [2], -8.47%.

As for `CNC(=O)NC(=O)Cn1cc(-c2ccccc2)cn1`, the values for the Percent Effect in assay [1] and in assay [2] were -2.46% and 5.7%, respectively.

Take `O=C(CCn1cncn1)NC1(c2cccc(Br)c2)CCC1`: the Percent Effect in assay [1] is 8.08%; in assay [2], -21.1%.

Take `O=C1CC(c2ccco2)c2sc(C(=O)O)c(-c3ccccc3)c2N1` (stereo not given): the Percent Effect is 7.4% in assay [1] and 19% in assay [2].

Regarding `Cc1cc(C)n(CC2CCCN2C(=O)Cc2c(C)noc2C)n1` (stereo not given), the Percent Effect in assay [1] was 7.79%; in assay [2] it was 9.09%.
